Among the data in PubChem BioAssay (NCI) are growth values, retold here.

Structures are written as SMILES. About 83,000 compounds went through this panel and 20% of them were active in at least one assay; those are over-represented in the sample as a whole.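 Assay: single dose, 48 h. Readout: percent growth (0 = no net growth; negative = cell death). Active: <10.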 Unmarked numbers belong to inactive results. Activity calls are given as the source filed them.

Among the test systems are SK-MEL-2 melanoma; EKVX NSCLC; SN12C renal; UO-31 renal; TK-10 renal; ACHN renal; CAKI-1 renal; A498 renal; CCRF-CEM leukemia; MOLT-4 leukemia; RPMI-8226 leukemia; OVCAR-8 ovarian; OVCAR-5 ovarian; OVCAR-4 ovarian; SK-OV-3 ovarian; IGROV1 ovarian; OVCAR-3 ovarian; HS 578T breast; NCI/ADR-RES ovarian.
Common to all, as to experiment: NCI-60 one-dose screen, 48 h (100 = growth as untreated, 0 = no growth, -100 = all killed)
What all share (details): 10 µM unless noted

`C[C@]12CC[C@@H]3c4cc(OC(F)F)c(O)cc4CC[C@H]3[C@@H]1CC[C@@H]2OS(N)(=O)=O`: the growth with SK-MEL-2 melanoma was 42.1%; in the experiment on EKVX NSCLC, 24.6%; in the experiment on SN12C renal it was 44.2%; in the experiment with UO-31 renal, 38.2%; in the experiment with TK-10 renal, 93.2%; in the experiment on ACHN renal, 50.7%. Also, the growth in the experiment on CAKI-1 renal was 34.5%; in the experiment with A498 renal, -7.08% (active); in the experiment on CCRF-CEM leukemia, 16.6%; in the experiment with MOLT-4 leukemia, 25.3%; in the experiment with RPMI-8226 leukemia, 26.6%; with OVCAR-8 ovarian, 39.3%. Further, the growth with OVCAR-5 ovarian is 57.5%; in the experiment on OVCAR-4 ovarian it was 67.7%; in the experiment with SK-OV-3 ovarian, 39.7%; with IGROV1 ovarian, 37.1%; in the experiment on OVCAR-3 ovarian, -0.18% (active); with HS 578T breast it was 32.5%. Besides, the growth with NCI/ADR-RES ovarian was 12.5%.
With `COCN1CCC2N(COC)CCC3N(COC)CCC1N23` (configuration not stated), the growth was 107% in the experiment with SK-MEL-2 melanoma; 108% in the experiment on EKVX NSCLC; 89.6% with SN12C renal; 107% in the experiment on UO-31 renal; 113% in the experiment with TK-10 renal; 108% in the experiment on ACHN renal. The growth in the experiment with CAKI-1 renal was 102%; in the experiment with A498 renal it was 113%; in the experiment on CCRF-CEM leukemia it was 104%; with MOLT-4 leukemia, 111%; in the experiment with RPMI-8226 leukemia, 118%; in the experiment with OVCAR-8 ovarian it was 99%. Further, the growth in the experiment on OVCAR-5 ovarian is 103%; in the experiment on OVCAR-4 ovarian, 110%; in the experiment with SK-OV-3 ovarian, 101%; with IGROV1 ovarian, 126%; in the experiment with OVCAR-3 ovarian, 116%; in the experiment on HS 578T breast, 124%. Moreover, the growth with NCI/ADR-RES ovarian was 108%.
Regarding `C=C(C)[C@@H]1CC=C2c3sc(-c4ccc(C)cc4)nc3C[C@@H](C)[C@]2(C)C1`, the growth with SK-MEL-2 melanoma is 105%; in the experiment with EKVX NSCLC, 95.1%; in the experiment with SN12C renal, 98.8%; in the experiment on UO-31 renal it was 78%; in the experiment with TK-10 renal, 113%; in the experiment with ACHN renal, 102%. In addition, the growth is 90.6% in the experiment with CAKI-1 renal; 106% with A498 renal; 99.4% in the experiment with CCRF-CEM leukemia; 98% with MOLT-4 leukemia; 109% in the experiment on RPMI-8226 leukemia; 99.3% in the experiment with OVCAR-8 ovarian. The growth is 101% in the experiment on OVCAR-5 ovarian; 98.2% in the experiment with OVCAR-4 ovarian; 97.5% with SK-OV-3 ovarian; 109% in the experiment with IGROV1 ovarian; 104% in the experiment with OVCAR-3 ovarian; 100% in the experiment on HS 578T breast. The growth in the experiment on NCI/ADR-RES ovarian was 106%.
In the case of `Cc1c(C(=O)OC(=NC2CCCCC2)NC2CCCCC2)sc2c1c(=O)nc1c(C#N)n[nH]n12`, the growth was 93.6% with SK-MEL-2 melanoma; 109% with EKVX NSCLC; 117% in the experiment on SN12C renal; 79.6% in the experiment on UO-31 renal; 117% with TK-10 renal; 106% in the experiment with ACHN renal. The growth in the experiment with CAKI-1 renal was 101%; with A498 renal, 119%; in the experiment with CCRF-CEM leukemia, 300%; in the experiment on MOLT-4 leukemia, 99.7%; in the experiment with RPMI-8226 leukemia, 137%; with OVCAR-8 ovarian it was 104%. Besides, the growth with OVCAR-5 ovarian was 75.8%; in the experiment on OVCAR-4 ovarian it was 105%; in the experiment on SK-OV-3 ovarian, 106%; with IGROV1 ovarian, 84.6%; in the experiment with OVCAR-3 ovarian, 105%; in the experiment on HS 578T breast it was 104%. For the same compound, the growth in the experiment with NCI/ADR-RES ovarian was 106%.
For the compound `O=c1ccn2nc3ccccc3c2[nH]1`, the growth was 108% in the experiment on SK-MEL-2 melanoma; 63.6% in the experiment on EKVX NSCLC; 84.8% with SN12C renal; 76.6% with UO-31 renal; 121% in the experiment with TK-10 renal; 91.1% in the experiment with ACHN renal. Also, the growth in the experiment with CAKI-1 renal was 89.4%; in the experiment with A498 renal, 125%; in the experiment with CCRF-CEM leukemia, 118%; with MOLT-4 leukemia, 108%; in the experiment on RPMI-8226 leukemia, 101%; with OVCAR-8 ovarian, 114%. Also, the growth in the experiment with OVCAR-5 ovarian is 79.2%; in the experiment on OVCAR-4 ovarian, 111%; with SK-OV-3 ovarian, 99.4%; in the experiment on IGROV1 ovarian, 110%; in the experiment with OVCAR-3 ovarian, 117%; in the experiment with HS 578T breast, 134%. For the same compound, in the experiment on NCI/ADR-RES ovarian, the growth is 60.1%.
On to `CCN(CCNc1ccc(C)c2sc3ccccc3c(=O)c12)CC(C)(C)O`, for which the growth in the experiment on SK-MEL-2 melanoma is 77.3%; in the experiment with EKVX NSCLC it was 101%; with SN12C renal, 101%; with UO-31 renal, 70.2%; with TK-10 renal, 89.7%; in the experiment with ACHN renal, 79.7%. Also, the growth in the experiment on CAKI-1 renal was 79%; with A498 renal it was 81%; in the experiment with CCRF-CEM leukemia, 39.9%; in the experiment on MOLT-4 leukemia it was 40%; in the experiment with RPMI-8226 leukemia it was 13.5%; with OVCAR-8 ovarian it was 87.1%. The growth with OVCAR-5 ovarian was 79.4%; in the experiment with OVCAR-4 ovarian, 95.7%; in the experiment on SK-OV-3 ovarian, 76.3%; with IGROV1 ovarian, 79.4%; in the experiment with OVCAR-3 ovarian, 103%; in the experiment with HS 578T breast, 59.5%. In addition, the growth in the experiment with NCI/ADR-RES ovarian was 70.9%.
`O=C1N=c2cc3c(cc2=C/C1=C/c1sc(=S)n(CCc2ccc(O)cc2)c1O)OCCO3`: the growth in the experiment with SK-MEL-2 melanoma was 82.9%; with EKVX NSCLC, 61.3%; with SN12C renal, 5.51% (active); with UO-31 renal, 71.1%; with TK-10 renal, 90.3%; with ACHN renal, 6.54% (active). Besides, the growth in the experiment on CAKI-1 renal is 59.7%; in the experiment with A498 renal, 80.2%; in the experiment with CCRF-CEM leukemia it was 40.9%; with MOLT-4 leukemia, 21.5%; in the experiment with RPMI-8226 leukemia, 33.4%; in the experiment with OVCAR-8 ovarian, 28.6%. The growth is 64% with OVCAR-5 ovarian; 80.9% in the experiment on OVCAR-4 ovarian; 105% with SK-OV-3 ovarian; 49% with IGROV1 ovarian; 76.1% with OVCAR-3 ovarian; 74.9% with HS 578T breast. Moreover, the growth in the experiment on NCI/ADR-RES ovarian is 64.7%.
For `Cn1c(=O)c2c(nc(Cl)n2CCl)n(C)c1=O`, the growth was 89.9% with SK-MEL-2 melanoma; 112% with EKVX NSCLC; 106% with SN12C renal; 93.4% in the experiment with UO-31 renal; 95.6% with TK-10 renal; 104% in the experiment with ACHN renal. For the same compound, the growth in the experiment on CAKI-1 renal was 98.5%; in the experiment with A498 renal it was 118%; in the experiment with CCRF-CEM leukemia, 84.9%; in the experiment with MOLT-4 leukemia, 99.7%; in the experiment with RPMI-8226 leukemia it was 92.3%; with OVCAR-8 ovarian, 83%. In addition, the growth was 103% with OVCAR-5 ovarian; 83.2% with OVCAR-4 ovarian; 115% in the experiment with SK-OV-3 ovarian; 53.8% in the experiment on IGROV1 ovarian; 116% in the experiment with OVCAR-3 ovarian; 83.8% with HS 578T breast. For the same compound, the growth in the experiment with NCI/ADR-RES ovarian is 101%.
